# Source: the supplement of paper PMC9950053
# Where a name gives a salt, the structure may show the parent alone.
# Tested on: Danio rerio larvae (5 dpf)
# Assay: excitability (activity period 17 minus period 16, 1-s interval sound) minus DMSO control (percentage points); higher = more acoustic excitability than DMSO larvae
# Conditions: 10 µM; exposure time: 3 h pre-incubation + 3 h imaging
# Experimental: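 Wild-type 5 dpf zebrafish larvae (n=48 per drug, 96-well plates, 28.5 °C) were exposed to Tocris FDA-approved library compounds at 10 µM (0.1% DMSO) for 3 h before and 3 h during imaging. Images were taken every 6 s during visual and acoustic stimuli, and larvae were tracked with Z-LaP Tracker. Each measure is the treated-group mean minus the DMSO control mean (n=844), in percentage points. This mapping covers compounds with 5-character plate codes.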
row,Compound,excitability
1,COc1ccc(C(CN(C)C)C2(O)CCCCC2)cc1 (stereo unspecified) [Venlafaxine hydrochloride],8.91
